# Results from PubChem BioAssay (EPA / NIEHS).
# Active and inactive are the calls of the source. Rule for the calls: active = hit-call score of the fitted dose curve at least 0.9, where 1 is the maximum; inactive = score below 0.9.
# Read-out: Broad substrate specificity ATP-binding cassette transporter ABCG2 (Homo sapiens) (UniProt Q9UNQ0)
# Test: LTEA_HepaRG_ABCG2: Life Technologies and Expression Analysis (LTEA) Assay for ABC Transporter (ABCG2) using HepaRG (AID 2283465)
# Settings: mRNA level, 48 h; actives raise or lower the signal
# Method: LTEA_HepaRG is a cell based, multiplexed-readout assay that uses HepaRG, a human liver cell line, with measurements taken at 48 hours after chemical dosing on a 96-well plate.LTEA_HepaRG_ABCG2 is one of 102 assay component(s) measured in the LTEA HepaRG cell culture assay. It is a marker of Steatosis/NR mediated transport.Data from the assay component LTEA_HepaRG_ABCG2 was analyzed into 1 endpoint. This assay endpoint, LTEA_HepaRG_ABCG2, was analyzed with bidirectional fitting relative to DMSO as the negative control and baseline of activity. Using a type of inducible reporter, measures of mRNA induction for gain or loss-of-signal activity can be used to understand regulation of transcription factor activity. To generalize the intended target to other relatable targets, this assay endpoint is annotated to the transporter intended target family, where the subfamily is ABC transporter.
# A total of 1060 chemcials from the ToxCast library were tested in eight-point concentration-response experiments. Cell culture and cytotoxicity assays were conducted at Thermo Fisher Scientific's Custom Services facility (Madison, WI). A single lot of human HepaRG cells (Thermo Fisher Scientific, Frederick, MD) was used for the cell culture experiments. 96-well format collagen type I coated plates of human HepaRG cells were prepared using established methods. Briefly, cryopreserved HepaRG cells were thawed, plated at a density of approximately 100,000 cells/well in HepaRG Thaw, Plate, and General Purpose media (HPRG770, Thermo Fisher Scientific), and incubated for 48 hours. 0.5% DMSO was selected as vehicle control to balance the requisite need of DMSO in HepaRG cultures to maintain differentiation (for example, baseline metabolism, proportions of hepatocytes vs. cholangiocytes), while enabling further hepatic receptor pathway activation (for example, PXR and CAR) in response to chemical exposure. 48 hours after plating, the culture medium was replaced with HepaRG Serum-Free Incudtion Media. Cells were exposed to each test chemical in duplicate and maintained in CO2 incubators for another 48 hours. Chemical plates were thawed to room temperature and 200x concentrations of treatment groups were prepared. 8-point conentration-reponse curves were made with the highest exposure at 100 uM, followed by half-log dilutions, all in 0.5% DMSO. Each test plate contained variouse controls, induction positive controls (1mM phenobarbital), cytotoxicity positive controls ([…] aflatoxin B1), vehicle controls (0.5% DMSO), and total lysis controls (0.5% DMSO). Cell morphology images were taken using an Essen IncuCyte FLR automated microscope, with six 96-well plates imaged in about 24 minutes. Images were captured and exported and JPEG files. Spent culture media was transfered to black-well plates for the LDH assay, and remaining media was sorted at -80 C for later use. Cells were treated with RLT buffer and frozen until shipped for gene expression analysis. Total RNA was isolated from the cell suspension in 75 uL of Buffer RLT (Qiagen, Germantown, MD 20874) by Quintiles/Expression Analysis (Durham, NC) using a custom isolation procedure. Total RNA from each plate well was transferred to a preamplification plate. Fluidigm's 96.96 Dynamic ArrayTM (Fluidigm, Amsterdam, the Netherlands) technology was used for gene expression analyses by quantitative reverse transcription polymerase chain reaction (qRT-PCR, performed by Quintiles/Expression Analysis, Durham, NC)89. Standard TaqManTM Assays (Applied Biosystems/ThermoFisher Scientific, Foster City, CA) were used to assess the expression of 93 genes selected based on their selectivity and sensitivity to important hepatic receptors known to be modulated by environmental chemicals; importance in human hepatocyte functionality; and hepatotoxicity. […]
# Sequence of Broad substrate specificity ATP-binding cassette transporter ABCG2 (Homo sapiens) (Q9UNQ0 whole entry, looked up): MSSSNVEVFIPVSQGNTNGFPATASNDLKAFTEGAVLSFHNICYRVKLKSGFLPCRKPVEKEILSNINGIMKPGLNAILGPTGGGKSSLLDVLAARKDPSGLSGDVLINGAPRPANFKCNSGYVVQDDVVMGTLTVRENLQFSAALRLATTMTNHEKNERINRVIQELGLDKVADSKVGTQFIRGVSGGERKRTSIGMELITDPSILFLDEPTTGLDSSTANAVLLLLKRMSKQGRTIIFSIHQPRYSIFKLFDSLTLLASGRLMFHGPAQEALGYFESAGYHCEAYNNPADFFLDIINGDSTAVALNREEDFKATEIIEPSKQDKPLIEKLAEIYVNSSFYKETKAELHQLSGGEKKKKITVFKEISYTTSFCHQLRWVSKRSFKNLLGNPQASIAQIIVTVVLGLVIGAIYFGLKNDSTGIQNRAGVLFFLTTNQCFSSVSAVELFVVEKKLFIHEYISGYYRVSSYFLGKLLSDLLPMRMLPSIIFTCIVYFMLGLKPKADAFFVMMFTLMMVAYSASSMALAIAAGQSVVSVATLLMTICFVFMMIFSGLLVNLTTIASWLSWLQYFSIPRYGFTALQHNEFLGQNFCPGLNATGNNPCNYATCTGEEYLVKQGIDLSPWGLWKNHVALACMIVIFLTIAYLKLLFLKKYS
SMILES,outcome,AC50
Oc1ccc(C(c2ccc(O)cc2)(C(F)(F)F)C(F)(F)F)cc1,inactive,
Cc1ccc(O)c(C)c1,inactive,
CCOC(=O)C(O)(c1ccc(Cl)cc1)c1ccc(Cl)cc1,inactive,
ClC1=C(Cl)[C@]2(Cl)[C@@H]3[C@H]4C[C@H]([C@@H]5O[C@H]45)[C@@H]3[C@@]1(Cl)C2(Cl)Cl,,6.76 µM (active)
c1ccc(-c2ccccc2)cc1,inactive,
C[C@]12CCC(=O)C=C1CC[C@@H]1[C@@H]2CC[C@@]2(C)[C@H]1CC[C@]2(C)O,,9.08 µM (active)
C=CC(N)=O,inactive,
CC(C)(c1ccccc1)c1ccc(O)cc1,inactive,
CO/C=C(/C(=O)OC)c1ccccc1COc1cccc(C(F)(F)F)n1,,3.03 µM (active)
Nc1ccc(-c2ccc(N)cc2)cc1,inactive,
CCCCCCOC(=O)c1ccccc1C(=O)OCCCCCC,inactive,
CCCCCCCCCc1ccc(O)cc1,inactive,
CC#Cc1cc(C)nc(Nc2ccccc2)n1,,29.9 µM (active)
CC1=C2C[C@H]3[C@@H](CC=C4C[C@@H](O)CC[C@@]43C)[C@@H]2CC[C@]12O[C@@H]1C[C@H](C)CN[C@H]1[C@H]2C,,12.1 µM (active)
CCNc1nc(NC(C)C)nc(SC)n1,inactive,
Cc1ccccc1[N+](=O)[O-],inactive,
ClC1=C(Cl)[C@]2(Cl)[C@@H]3[C@@H](Cl)[C@H]4O[C@H]4[C@@H]3C1(Cl)C2(Cl)Cl,,15.8 µM (active)
C=CC(=O)NCNC(=O)C=C,inactive,
CC(C)C(=O)OCC(C)(C)C(OC(=O)C(C)C)C(C)C (stereo not given),inactive,
Cc1ccccc1CO[C@@H]1C[C@@]2(C(C)C)CC[C@]1(C)O2,inactive,

SMILES,outcome,AC50
ClC1=C(Cl)[C@]2(Cl)[C@@H]3[C@@H]4C[C@@H]([C@H]5O[C@@H]45)[C@@H]3[C@@]1(Cl)C2(Cl)Cl,,20.8 µM (active)
ClC(Cl)=C(c1ccc(Cl)cc1)c1ccc(Cl)cc1,,8.74 µM (active)
Cc1cc(-c2ccc(N)c(C)c2)ccc1N,inactive,
Cc1cc(O)ccc1Cl,inactive,
CN(C)c1nc(=O)n(C2CCCCC2)c(=O)n1C,inactive,
CN(C)CCO,inactive,
O=S(=O)(O)C(F)(F)C(F)(F)C(F)(F)C(F)(F)F,inactive,
O=C(NC(=O)c1cc(F)c(F)cc1Cl)Nc1cc(F)ccc1N1CCC(C(=O)O)CC1,inactive,
Cc1cccc(C)c1N,inactive,
Cc1ccccc1O,inactive,
O=C(O)C(F)(F)C(F)(F)C(F)(F)C(F)(F)C(F)(F)C(F)(F)C(F)(F)C(F)(F)F,,50 µM (active)
CCOP(=S)(OCC)SCSC(C)(C)C,inactive,
C[C@]12CCC(=O)C=C1CC[C@@H]1[C@@H]2CC[C@]2(C)C(=O)CC[C@@H]12,,19.7 µM (active)
CCC(C)c1cc([N+](=O)[O-])cc([N+](=O)[O-])c1O (stereo not given),inactive,
Oc1c(Cl)c(Cl)c(Cl)c(Cl)c1Cl,,6.05 µM (active)
O=C(O)C(F)(F)C(F)(F)C(F)(F)C(F)(F)C(F)(F)C(F)(F)C(F)(F)C(F)(F)C(F)(F)F,inactive,
O=NN(c1ccccc1)c1ccccc1,inactive,
N#Cc1ccc(N(CC(N)=O)CC(F)(F)F)cc1C(F)(F)F,inactive,
CCC(C)(c1ccc(O)cc1)c1ccc(O)cc1,inactive,
Clc1ccc(Cl)cc1,inactive,
